Source: PubChem (National Center for Advancing Translational Sciences (NCATS))
The list is not random: actives were taken first. Their share in the collection is about 7.4%.
ELG1 genotox: genotoxicity induction in ELG1-luciferase HEK293T cells; HEK293T ELG1-luciferase reporter, luminescence, 16 h; AID 504466; 330,000 tested, 1.3% active; Potency, µM (highest dose often 46 µM), actives largely listed as activators; also: nearly all actives have a fitted effect of over 60% in size
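HEK293T cells expressing luciferase-tagged ELG1 were exposed to compound or DMSO vehicle for 16 hr at 37 °C and 5% CO2. Luciferase activity was then measured with ONE-Glo after 30 min at room temperature.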
p53 reactivator: re-activators of mutant p53; AID 504706; H1299 p53-A138V BP100-luciferase reporter, luminescence, 24 h; Potency, µM (top dose mostly 92.2 µM), usual class: activators; 320,000 tested, 0.063% active; also: nearly all actives have a fitted effect of over 45% in size
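p53-null H1299 cells stably carrying temperature-sensitive p53-A138V and a BP100-luciferase reporter were pinned with compounds (4-point, 1:5 series) and held 24 hrs at 37 deg C. Luminescence was read 10 min after detection reagent.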
Rab9 promoter act: activators of Rab9 promoter; 320,000 tested, 2.8% active; AID 485297; Huh7 Rab9 promoter-luciferase reporter, luminescence, 24 h; Potency, µM (highest dose often 9.22 µM), usual class: activators; also: nearly all actives have a fitted effect of over 60% in size
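Cells were plated at 1500 per well in reduced-serum medium with 10% FBS and left 2 h. Compound in DMSO was then added for 24 h at 37 °C. Reporter signal was read by luminescence after 10 min with luciferase detection reagent.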
NPC1 prom act: activates the NPC1 promoter; Huh7 NPC1 promoter luciferase reporter, 24 h; Potency, µM (doses to about 9.22 µM), hits mostly activators; 320,000 tested, 2.4% active; also: nearly all actives have a fitted effect of over 60% in size
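Stable NPC1-promoter luciferase Huh7 line; cpd (DMSO) 24 h, 37 °C, 5% CO2; Amplite luciferase reagent 10 min RT; luminescence readout. qHTS format.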
SMN2 splice enh: SMN2 splice variant enhancement. Potency, µM (titrated, usually from 46.1 µM), hits mostly activators. AID 1458. 210,000 tested, 2.8% active. HEK293 SMN2-luciferase splicing reporter, luminescence, 30-36 h; also: nearly all actives have a fitted effect of over 55% in size
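qHTS luciferase splicing reporter: luminescence rises when SMN2 exon 7 is included in transfected HEK293 cells. Compound exposure lasted 30-36 h at 37C, with 4.5 mM final sodium butyrate as control, followed by a ONE-Glo read.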
FLuc modulator: inhibits or activates purified firefly luciferase, miR-21 counter-screen; purified FLuc, Km substrates, luminescence inhibition; 360,000 tested, 6.9% active; AID 588342; Potency, µM (series often up to 57.5 µM), most hits filed as inhibitors; P08659; also: nearly all actives have a fitted effect of over 55% in size
Target sequence (P08659 whole entry, looked up): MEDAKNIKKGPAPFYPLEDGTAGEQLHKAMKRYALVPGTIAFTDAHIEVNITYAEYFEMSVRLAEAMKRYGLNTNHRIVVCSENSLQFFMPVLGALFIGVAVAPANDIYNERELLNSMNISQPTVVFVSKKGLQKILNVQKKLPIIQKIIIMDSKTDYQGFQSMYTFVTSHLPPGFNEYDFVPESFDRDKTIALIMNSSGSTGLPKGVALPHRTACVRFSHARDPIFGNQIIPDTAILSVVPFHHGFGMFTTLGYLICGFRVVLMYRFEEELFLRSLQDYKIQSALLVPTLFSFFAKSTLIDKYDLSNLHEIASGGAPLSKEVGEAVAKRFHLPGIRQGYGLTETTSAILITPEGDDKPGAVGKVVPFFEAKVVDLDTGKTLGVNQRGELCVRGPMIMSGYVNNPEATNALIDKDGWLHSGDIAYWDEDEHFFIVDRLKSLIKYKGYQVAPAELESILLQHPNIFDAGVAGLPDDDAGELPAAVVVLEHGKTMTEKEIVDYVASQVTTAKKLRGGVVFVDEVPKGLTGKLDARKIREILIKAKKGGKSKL
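Purified P. pyralis luciferase, 10 nM final, with Km-level 10 uM D-luciferin and 10 uM ATP in 50 mM Tris acetate pH 7.5, 10 mM Mg acetate, 0.01% Tween-20, 0.05% BSA; 6-point qHTS titration about 60 µM downward; luminescence read.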
Hits are given with their value; 0 = inactive; ? = inconclusive; - = no result given; [ ] = dose if it differs, or a comment. Calls follow the shape of the dose curve; as a rule, active = well fitted curve in the direction sought with a large enough effect; inconclusive = small, poorly fitted or top-dose-only effect, or another doubt; inactive = no such curve, though single readings can be large; an effect the other way counts as inactive or inconclusive.

SMILES	ELG1 genotox	p53 reactivator	Rab9 promoter act	NPC1 prom act	SMN2 splice enh	FLuc modulator
O=C(COC(=O)c1ccc[nH]c1=O)NCCc1ccc(Cl)cc1Cl	?	0	0.501µM	0.398µM	-	10.7µM
O=C(Nc1nc2ccccc2[nH]1)C1CCCC1	?	0	1.26µM	1.58µM	11.2µM	15.1µM
Cc1cc(OCc2nc(-c3cccs3)no2)cc(C)c1Cl	0	?	0	0	0	?
COc1ccc(C2CC(=O)c3sc(NC(C)=O)nc3C2)cc1 (centres undefined)	?	?	0	0	0	26.9µM
Cc1cc(C)c2oc(-c3ccc(C)c(NC(=S)NC(=O)/C=C/c4ccco4)c3)nc2c1	0	0	0	0	0	?
CC(C)c1ccc2oc(-c3ccc(NC(=O)c4ncn[nH]4)cc3)nc2c1	9.2µM	?	?	?	?	1.5µM
CCOCc1nnc(NC(=O)c2cccc(OC)c2)s1	0	0	0	0	?	?
NCCc1nnc(SCc2ccc(Cl)cc2)o1	-	-	-	-	0	0
COc1ccc(Br)cc1/C=N/Nc1cccc(C(=O)O)c1	?	?	1.58µM	3.16µM	11.2µM	21.3µM
CCCC(=O)Nc1ccc(-c2nc3cc(C)c(C)cc3o2)cc1	?	?	0.355µM	0.355µM	11.2µM	1.07µM
O=C(O)CCC(=O)NNC(=O)CCC(=O)Nc1ccccc1	0	0	0	0	0	0
CC1SCC(=NOCc2ccccc2)CS1 (centres undefined)	?	0	?	?	-	19µM
COc1ccc(N(CC(=O)Nc2cc(Cl)ccc2C)S(=O)(=O)c2c(C)n[nH]c2C)cc1	0	0	0	0	-	0
CCc1ccc2nc(NC(=O)CSCc3c(C)noc3C)sc2c1	0	0	0	0	?	21.3µM
COCCn1c(C)cc(C(=O)COc2nc3ccccc3nc2C)c1C	0	0	0	0	0	0
CC1CCCCN1C(=O)COC(=O)Cc1c[nH]c2ccccc12 (centres undefined)	0	0	-	-	-	-
O=C(O)c1ccccc1-c1ccccc1C(=O)Nc1cccc(-c2nc3ccccc3o2)c1	0	0	0	0	-	8.5µM
O=C(N/N=C\c1cccc(O)c1)c1ccncc1	-	-	-	-	0[9.22 µM]	-
COc1c(C)cc(NS(=O)(=O)c2ccc3c(c2)OCCO3)cc1C	-	-	-	-	0	0
O=C(COC(=O)c1cccs1)NCCC1=CCCCC1	0	0	0	0	?	19µM
CCC(C)c1ccc(S(=O)(=O)N2CCN3CCCC3C2)cc1 (centres undefined)	0	0	0	0	-	0
Cc1nc(NC(=O)c2ccccc2)sc1-c1csc(Nc2cccc(F)c2)n1	0	0	0	0	0	13µM
COc1cc(Cl)c(C)cc1NC(=O)c1cc2ccc3cccnc3c2[nH]1	-	-	-	-	-	0
CCN(C(=O)CSc1nc2ccccc2n1Cc1ccccc1C#N)c1ccccc1	-	-	-	-	-	0
COc1ccc(C=O)cc1CSc1ccccn1	0	0	0	0	-	0
SMILES	ELG1 genotox	p53 reactivator	Rab9 promoter act	NPC1 prom act	SMN2 splice enh	FLuc modulator
COc1ccc(-n2nc(C(=O)NCC(=O)N3CCC(C)CC3)c3ccccc3c2=O)c(OC)c1	?	?	?	?	-	1.5µM
O=C(c1ccco1)N1CCN(Cc2c(Cl)cccc2Cl)CC1	?	-	3.2µM	?	-	27µM
COc1ccc2c(c1)c1c(c(=O)n(Cc3ccccc3)c(=O)n1CC(=O)Nc1c(C)cccc1C)n2C	-	-	-	-	-	0
Cc1nc2ccc(NC(=O)Cc3cccs3)cc2s1	?	0	2.51µM	3.98µM	?	7.57µM
O=C(O)c1ccc(CSc2nnc(COc3ccc(Cl)cc3Cl)o2)cc1	?	0	0	0	0	19µM
CCc1ccc(NC(=O)c2cc3ccccn3n2)cc1	-	-	-	-	-	1.9µM
O=C(O)c1ccc2c(c1)C(=O)N([C@H](Cc1ccc(C(F)(F)F)cc1)C(=O)O)C2=O	-	-	0	0	-	0
CCN(CC)c1ccc(/C=N/NC(=O)Nc2nonc2N)cc1	0	?	0	0	?	13µM
O=C(CSc1nc2ccccc2[nH]1)c1ccccc1F	?	?	1.58µM	1.41µM	-	8.49µM
Cc1cccc(C(=O)NC2=NC(c3ccc(Cl)cc3)CC(=O)N2)c1 (centres undefined)	-	-	-	-	-	0
Nc1ccc(Nc2nc(-c3ccncc3)cs2)cc1	?	?	?	?	0	4.78µM
Cc1cc(=O)oc(C)c1C(=O)OCC(=O)c1ccccc1	0	0	0	0	0	?
Cc1ccn2c(c1)nc(=S)n2C(=O)c1ccco1	?	?	1.58µM	3.98µM	17.8µM	1.51µM
COCCCNc1oc(/C=C/c2cc(OC)c(OC)c(OC)c2)nc1C#N	-	-	-	-	?	0
